Experiment [1] is described as follows: qHTS RealTime-Glo MT Cell Viability Assay in HepG2 cells - 40 hour (AID 1224870). Note: nearly all actives have a fitted effect of over 50% in size. The essentials: (§1)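 HepG2 cells mixed with RealTime-Glo MT reagents (NanoLuc plus cell-permeant prosubstrate) were seeded at 600 cells/well, incubated 5 h at 37 C/5% CO2, then pinned with compounds in DMSO; nonlytic luminescence tracked viability during 40 h treatment.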
For orientation: In qHTS, concentration-response curves come from the screen itself.

Experiment [2] can be described thus: A CellTox Green Cytotoxicity Assay to monitor cytotoxicity in HEK293 cells - 40 hour (AID 1224871). Note: nearly all actives have a fitted effect of over 45% in size. The essentials:
(§2)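 Cells (HEK293, 600/well) and dye reagent are dispensed together. After 5 h at 37 C, 23 nL compound is pinned in. Plates stay at 37 C for 40 h with fluorescence read at 0h, 8h, 16h, 24h, 32h and 40h.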

Experiment [3] in a line: qHTS RealTime-Glo MT Cell Viability Assay in HEK293 cells - 16 hour (AID 1224872). Note: top concentration of the series differs between compounds; nearly all actives have a fitted effect of over 50% in size. The essentials: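 Luminescence generated by NanoLuc from substrate produced by living HEK293 cells served as the viability signal. Each value reflects the reading at its stated time point during continuous 40 h compound exposure at 37 C.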
Experiment [4] in a line: qHTS RealTime-Glo MT Cell Viability Assay in HepG2 cells - 8 hour (AID 1224873). Note: nearly all actives have a fitted effect of over 55% in size. The procedure, abridged:
as §1

Experiment [5] can be described thus: qHTS RealTime-Glo MT Cell Viability Assay in HEK293 cells - 40 hour (AID 1224874). Note: nearly all actives have a fitted effect of over 50% in size. Note: potency is the fitted concentration of half-maximal effect. Particulars: RealTime-Glo luminescence; max response: stronger effect = lower value. The essentials: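 Real-time viability in HEK293: signal arises when living cells convert a prosubstrate for NanoLuc in the medium, so luminescence tracks viable cell number. Compound (23 nL, DMSO) added 5 h post-seeding; kinetic reads at 0–40 h, 37 C.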

Experiment [6] in a line: A CellTox Green Cytotoxicity Assay to monitor cytotoxicity in HEK293 cells - 24 hour (AID 1224875). Note: series mostly up to about 77 µM; nearly all actives have a fitted effect of over 45% in size. The essentials: as §2
Experiment [7] can be described thus: A CellTox Green Cytotoxicity Assay to monitor cytotoxicity in HepG2 cells - 16 hour (AID 1224876). Note: nearly all actives have a fitted effect of over 45% in size. The procedure, abridged: (§3)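 Cells and non-lytic dye reagent are dispensed together (600 HepG2 cells/well) and incubated 5 h before DMSO compound transfer. Kinetic fluorescence is then recorded in the same wells during 40 h at 37 C.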
Experiment [8] is described as follows: qHTS RealTime-Glo MT Cell Viability Assay in HepG2 cells - 32 hour (AID 1224877). Note: nearly all actives have a fitted effect of over 55% in size. The procedure, abridged: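 Tox21 10K library screened in qHTS format on HepG2 cells carrying RealTime-Glo reagents. Compounds were added after a 5 h preincubation, and the luminescent signal from continuous culture was measured repeatedly during 40 h treatment.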
A short description of experiment [9]: A CellTox Green Cytotoxicity Assay to monitor cytotoxicity in HepG2 cells - 24 hour (AID 1224878). Note: nearly all actives have a fitted effect of over 45% in size. Note: potency is the fitted concentration of half-maximal effect. The procedure, abridged:
as §3

A short description of experiment [10]: A CellTox Green Cytotoxicity Assay to monitor cytotoxicity in HepG2 cells - 40 hour (AID 1224879). Note: nearly all actives have a fitted effect of over 40% in size. Note: potency is the fitted concentration of half-maximal effect. The essentials:
as §3

“And” between values parts separate entries of the source, which are not always exact repeats. Equal entries are not always repeated. Results filed as inconclusive are left out. More than one record can exist for a structure, and the calls need not agree. The source made the active and inactive calls. Calls come from the whole dose curve; as a rule, active = well fitted curve in the direction sought with a large enough effect in the repeat runs; inconclusive = weak or mixed curves; inactive = no such curve, though single readings can be large; an effect the other way counts as inactive or inconclusive.
% is set by controls: 0 for no effect and ±100 for the full control effect.

Turning to `CC(C)(C)C1CCC(O)CC1` (stereo not given), the Potency entry in [1], in experiment [2], in experiment [3], in experiment [4], in experiment [6] and in experiment [7] was “inactive” in each case. Besides, the Potency entry in experiment [8], in experiment [9] and in experiment [10] was “inactive” throughout. Also, the max response in [5] was -21.7% (inactive) and -6.15% (inactive).
As for `OCC1CCCO1` (stereo not given), the Potency entry in experiment [1], in experiment [2], in [3], in experiment [4], in experiment [6] and in [7] was “inactive” throughout. Also, the Potency entry in experiment [8], in [9] and in experiment [10] was “inactive” in each case. Moreover, in [5], the max response was 1.79% (inactive) and -10.7% (inactive).
For the compound `CS(=O)(=O)Nc1ccc([N+](=O)[O-])cc1Oc1ccccc1`, the Potency entry in experiment [1], in [2], in experiment [3], in experiment [4], in experiment [6] and in experiment [7] was “inactive” throughout. Also, the Potency result in [8], in [9] and in experiment [10] was “inactive” in each case. In addition, the max response in [5] was -6.51% (inactive) and 1.07% (inactive).
With `CC1Cc2ccccc2N1NC(=O)c1ccc(Cl)c(S(N)(=O)=O)c1` (stereo not given), the Potency entry in experiment [1], in experiment [2], in [3], in experiment [4], in experiment [6] and in [7] was “inactive” each time. Besides, the Potency entry in experiment [8], in experiment [9] and in experiment [10] was “inactive” throughout. Also, in experiment [5], the max response was 3.11% (inactive) and -9.79% (inactive).
In the case of `C=C1C2CCC(C2)C1(C)C` (stereo not given), the Potency entry in [1], in experiment [2], in experiment [3], in experiment [4], in [6] and in [7] was “inactive” in each case. Further, the Potency entry in experiment [8], in experiment [9] and in experiment [10] was “inactive” throughout. The max response in experiment [5] is -3.35% (inactive) and 5.02% (inactive).
Turning to `Clc1ccc(Cl)c(Cl)c1Cl`, the Potency entry in experiment [1], in [2], in [3], in experiment [4], in experiment [6] and in experiment [7] was “inactive” each time. Further, the Potency result in experiment [8], in experiment [9] and in experiment [10] was “inactive” throughout. Besides, the max response in [5] is 0.667% (inactive) and -4.21% (inactive).
For `CC(C)(C)C(=O)C1C(=O)c2ccccc2C1=O`, the Potency result in [1], in experiment [2], in experiment [3], in experiment [4], in experiment [6] and in experiment [7] was “inactive” each time. Also, the Potency result in [8] and in [9] was “inactive” each time. The max response in [5] was -29.9% (inactive) and -11.1% (inactive). Also, in experiment [10], the Potency was 54.4 µM (active) and inactive.
`Cc1cc(=O)[nH]c(C(C)C)n1`: the Potency entry in experiment [1], in experiment [2], in experiment [3], in [4], in [6] and in experiment [7] was “inactive” throughout. Besides, the Potency result in [8], in experiment [9] and in [10] was “inactive” throughout. The max response in [5] is 1.9% (inactive) and -0.481% (inactive).
As for `Clc1cc(Cl)c(Cl)cc1Cl`, the Potency result in experiment [1], in experiment [2], in experiment [3], in experiment [4], in [6] and in [7] was “inactive” throughout. The Potency entry in experiment [8], in experiment [9] and in experiment [10] was “inactive” in each case. The max response in experiment [5] was 4.68% (inactive) and 15.5% (inactive).
As to `C[C@@H](O)[C@H]1C(=O)N2C(C(=O)O)=C(S[C@@H]3CN[C@H](C(=O)N(C)C)C3)[C@H](C)[C@H]12`, the Potency entry in [1], in experiment [2], in experiment [3], in experiment [4], in [6] and in [7] was “inactive” in each case. The Potency result in experiment [8], in experiment [9] and in experiment [10] was “inactive” each time. Also, in experiment [5], the max response is 2.43% (inactive) and 4.85% (inactive).
For `S=c1nc[nH]c2nc[nH]c12`, the Potency result in experiment [1], in [2], in experiment [3], in [4], in [6] and in [7] was “inactive” in each case. The Potency result in experiment [8], in experiment [9] and in experiment [10] was “inactive” throughout. For the same compound, in experiment [5], the Potency is 16.9 µM (active).
Regarding `CCCCCCOC(C)=O`, the Potency result in [1], in experiment [2], in [3], in experiment [4], in [6] and in experiment [7] was “inactive” throughout. In addition, the Potency result in experiment [8], in experiment [9] and in experiment [10] was “inactive” in each case. Moreover, the max response in experiment [5] is 0.539% (inactive) and -29.1% (inactive).
As to `CC(C)n1c(/C=C/[C@@H](O)C[C@@H](O)CC(=O)O)c(-c2ccc(F)cc2)c2ccccc21`, the Potency result in experiment [1], in [2], in experiment [3], in [4], in experiment [6] and in experiment [7] was “inactive” throughout. In experiment [8], the Potency result is “inactive”. Moreover, the max response in experiment [5] was -22.2% (inactive) and 0.258% (inactive). The Potency in experiment [9] was 6.17 µM (active) and 10.7 µM (active); in experiment [10], 4.36 µM (active) and 9.52 µM (active).
On to `CC1=CC[C@H]2C[C@@H]1C2(C)C`, for which the Potency entry in experiment [1], in [2], in [3], in experiment [4], in [6] and in experiment [7] was “inactive” in each case. Further, the Potency result in experiment [8], in [9] and in experiment [10] was “inactive” each time. Besides, the max response in [5] is 0.867% (inactive) and -1.12% (inactive).
`CCCCCCCCCC(=O)O`: the Potency result in [1], in [2], in [3], in experiment [4], in [6] and in experiment [7] was “inactive” each time. Moreover, the Potency result in experiment [8], in [9] and in experiment [10] was “inactive” throughout. Moreover, the max response in experiment [5] was 7.81% (inactive) and 12.5% (inactive).
Turning to `CCCCCCCCCCC=CC1CC(=O)OC1=O` (stereo not given), the Potency entry in [1], in experiment [2], in experiment [3], in experiment [4], in [6] and in experiment [7] was “inactive” in each case. For the same compound, the Potency result in [8], in experiment [9] and in [10] was “inactive” in each case. The max response in [5] was 0.806% (inactive) and -0.583% (inactive).
As to `CNC[C@H](O)[C@@H](O)[C@H](O)[C@H](O)CO`, the Potency entry in experiment [1], in experiment [2], in experiment [3], in experiment [4], in [6] and in experiment [7] was “inactive” in each case. Also, the Potency result in experiment [8], in experiment [9] and in experiment [10] was “inactive” in each case. Besides, in [5], the max response was 8.02% (inactive) and 0.166% (inactive).
Turning to `COC(=O)c1ccccc1O`, the Potency entry in experiment [1], in [2], in experiment [3], in [4], in experiment [6] and in [7] was “inactive” throughout. Moreover, the Potency result in experiment [8], in experiment [9] and in [10] was “inactive” throughout. In experiment [5], the max response was -1.26% (inactive) and 16.9% (inactive).
For the compound `CCCCCCCCCCCCOCC1CO1` (stereo not given), the Potency result in experiment [1], in experiment [2], in [3], in experiment [4], in [6] and in experiment [7] was “inactive” throughout. Further, the Potency result in [8], in [9] and in experiment [10] was “inactive” in each case. The max response in experiment [5] was -10.9% (inactive) and -25.4% (inactive).

Values taken from PubChem BioAssay (Tox21).
